Activity calls are given as the source filed them.
Experiments:
[1] = test system: Plasmodium falciparum Sir2 (PF13_0152, Sir2A); test: pfSir2 binders on small-molecule microarrays, primary screen, biochemical, small-molecule microarray, 635 nm fluorescence (AID 1098); conditions: small-molecule microarray binding, fluorescence 635 nm; higher = more signal;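 also: score merges spot fluorescence intensity with its signal-to-noise ratio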
[2] = small-molecule microarray binders of probe aDKK1, primary screen, biochemical, biotinylated probe, 635/667 nm fluorescence (AID 1099); conditions: higher = more signal;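 also: score merges 667nm spot fluorescence with signal to noise across triplicate slides; reference of the scale not given here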
[3] = small-molecule microarray binders of probe aCHRDL2, primary screen, biochemical, biotinylated probe, 635/667 nm fluorescence (AID 1100); conditions: higher = more signal
[4] = splicing luciferase reporter signal modulators, primary screen, spliceosome inhibition project, cell-based, HEK293, splice +/- reporter (AID 1101); conditions: luminescence, 24 h, higher = more signal, called active from +8 up or from −8 down;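 also: HEK293 cells carrying a splicing-competent luciferase reporter gene; test concentration not given here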
[5] = molecular target: Fibroblast growth factor 10 (Homo sapiens) (UniProt O15520); test: FGF10 binders on small-molecule microarrays, primary screen, biochemical, small-molecule microarray, 635 nm fluorescence (AID 1102); conditions: FGF10 binding, fluorescence 635 nm, higher = more signal
Sequence of Fibroblast growth factor 10 (Homo sapiens) (O15520 whole entry, looked up): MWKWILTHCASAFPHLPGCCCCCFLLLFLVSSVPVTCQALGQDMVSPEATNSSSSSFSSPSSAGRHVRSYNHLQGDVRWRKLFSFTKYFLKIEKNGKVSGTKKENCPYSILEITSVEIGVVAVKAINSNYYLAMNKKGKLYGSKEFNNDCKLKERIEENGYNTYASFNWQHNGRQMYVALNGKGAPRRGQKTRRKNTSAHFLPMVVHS

[6] = test system: glycogen synthase kinase-3 (GSK3A per assay name; protocol says GSK3B); test: GSK3 binders on small-molecule microarrays, primary screen, biochemical, small-molecule microarray, 635 nm fluorescence, GSK3A (AID 1103); conditions: small-molecule microarray binding, fluorescence 635 nm; higher = more signal; also: the record names both GSK3A and GSK3B
[7] = molecular target: Epidermal growth factor receptor (Homo sapiens) (UniProt P00533); test: EGFR binders on small-molecule microarrays, primary screen, biochemical, small-molecule microarray, 635 nm fluorescence (AID 1104); conditions: EGFR binding, higher = more signal;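 also: score merges 667 nm emission intensity with spot signal to noise over triplicate slides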
Sequence of Epidermal growth factor receptor (Homo sapiens) (P00533 whole entry, looked up): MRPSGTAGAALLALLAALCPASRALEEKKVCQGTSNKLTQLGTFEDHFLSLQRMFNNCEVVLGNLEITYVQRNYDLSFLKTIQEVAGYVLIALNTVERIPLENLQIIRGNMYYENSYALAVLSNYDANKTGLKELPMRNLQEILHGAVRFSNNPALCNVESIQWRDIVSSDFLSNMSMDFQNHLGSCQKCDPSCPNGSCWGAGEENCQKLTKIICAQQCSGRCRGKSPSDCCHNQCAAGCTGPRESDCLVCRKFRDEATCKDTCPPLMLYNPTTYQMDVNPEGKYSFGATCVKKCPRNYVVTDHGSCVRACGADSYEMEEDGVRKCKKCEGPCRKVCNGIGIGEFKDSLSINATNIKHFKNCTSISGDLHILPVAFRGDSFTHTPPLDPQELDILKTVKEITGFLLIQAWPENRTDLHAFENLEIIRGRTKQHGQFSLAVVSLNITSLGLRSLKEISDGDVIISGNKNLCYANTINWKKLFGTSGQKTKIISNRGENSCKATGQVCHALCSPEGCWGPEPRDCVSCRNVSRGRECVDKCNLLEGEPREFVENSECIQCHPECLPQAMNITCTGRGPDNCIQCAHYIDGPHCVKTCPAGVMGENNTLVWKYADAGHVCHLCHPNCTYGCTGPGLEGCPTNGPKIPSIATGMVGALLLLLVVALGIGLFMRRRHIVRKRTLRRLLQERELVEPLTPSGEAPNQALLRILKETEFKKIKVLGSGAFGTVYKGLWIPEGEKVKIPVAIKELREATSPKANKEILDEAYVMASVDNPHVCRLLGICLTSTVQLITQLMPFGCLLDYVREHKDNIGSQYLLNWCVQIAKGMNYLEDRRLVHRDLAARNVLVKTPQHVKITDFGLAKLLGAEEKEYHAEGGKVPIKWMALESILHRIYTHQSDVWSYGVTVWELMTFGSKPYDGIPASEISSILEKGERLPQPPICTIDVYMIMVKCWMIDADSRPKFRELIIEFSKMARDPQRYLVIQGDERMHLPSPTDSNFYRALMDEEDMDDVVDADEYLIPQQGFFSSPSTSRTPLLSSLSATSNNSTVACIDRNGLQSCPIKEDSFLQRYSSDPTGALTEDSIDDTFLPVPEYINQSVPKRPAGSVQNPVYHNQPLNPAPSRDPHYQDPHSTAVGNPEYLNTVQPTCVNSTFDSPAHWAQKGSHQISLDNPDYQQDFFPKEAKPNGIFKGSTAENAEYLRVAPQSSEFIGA

[8] = molecular target: Follistatin-related protein 3 (Homo sapiens) (UniProt O95633); test: FSTL3 binders on small-molecule microarrays, primary screen, biochemical, small-molecule microarray, 635 nm fluorescence (AID 1105); conditions: FSTL3 binding, higher = more signal;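 also: score merges emission near 667 nm and signal to noise per printed spot across three slides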
Sequence of Follistatin-related protein 3 (Homo sapiens) (O95633 whole entry, looked up): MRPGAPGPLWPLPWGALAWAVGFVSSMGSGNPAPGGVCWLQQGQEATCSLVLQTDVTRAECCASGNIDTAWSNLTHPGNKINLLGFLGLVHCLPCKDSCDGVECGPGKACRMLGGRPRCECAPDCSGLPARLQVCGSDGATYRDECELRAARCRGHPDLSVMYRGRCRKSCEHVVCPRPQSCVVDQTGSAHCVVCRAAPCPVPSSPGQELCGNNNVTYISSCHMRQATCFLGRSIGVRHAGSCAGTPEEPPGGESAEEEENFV

[9] = molecular target: Dickkopf-related protein 1 (Homo sapiens) (UniProt O94907); test: DKK1 binders on small-molecule microarrays, primary screen, biochemical, small-molecule microarray, 635 nm fluorescence scan (AID 1106); conditions: DKK1 binding, higher = more signal;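 also: score merges emission near 667 nm with signal to noise over three replicate slides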
Sequence of Dickkopf-related protein 1 (Homo sapiens) (O94907 whole entry, looked up): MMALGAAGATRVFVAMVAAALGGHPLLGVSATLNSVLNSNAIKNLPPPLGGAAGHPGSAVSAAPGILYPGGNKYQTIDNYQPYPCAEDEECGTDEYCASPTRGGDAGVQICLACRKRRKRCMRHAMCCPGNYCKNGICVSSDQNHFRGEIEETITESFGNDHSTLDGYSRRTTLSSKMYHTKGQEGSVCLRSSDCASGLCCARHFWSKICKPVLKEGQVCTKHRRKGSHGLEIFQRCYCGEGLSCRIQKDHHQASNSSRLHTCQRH

[10] = test system: Inhibin beta A chain (activin A); test: INHBA (activin A) binders on microarrays, primary screen, biochemical, small-molecule microarray, 635 nm fluorescence scan (AID 1107); conditions: small-molecule microarray binding, higher = more signal;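 also: mouse activin A protein probed at 4.33 µg/mL on printed slides; score merges bound-protein fluorescence near 667 nm with spot signal-to-noise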

| Compound | composite z-score [1] | composite z-score [2] | composite z-score [3] | z-score [4] | composite z-score [5] | composite z-score [6] | composite z-score [7] | composite z-score [8] | composite z-score [9] | composite z-score [10] |
| --- | --- | --- | --- | --- | --- | --- | --- | --- | --- | --- |
| Cc1ccc(S[C@]2(C(=O)NCc3ccccc3)CC(=O)N(Cc3ccccc3C(F)(F)F)[C@@H]2c2ccc(CO)cc2I)cc1 | 1.62 | 0.211 | 0.831 | -0.494 (inactive) | -0.557 | -0.498 | -1.3 | -0.793 | -0.749 | 1.07 |
| CCCCN1CC=CC23O[C@@H]4C=CCCOC(=O)C4[C@H]2C(=O)N(CCO)[C@@H]3C1=O (stereo not given in full) | -1.33 | -0.364 | 0.297 | 0.244 (inactive) | 0.107 | -0.248 | -1.19 | -0.838 | -0.587 | 0.0542 |
| CC[C@H]1C2=C3C(CC[C@H]4C(OCc5ccc(F)cc5C(F)(F)F)OC[C@](C)([C@@H]34)N(C(=O)OC(C)(C)C)C2)C(COC(C)=O)C1COC(C)=O (stereo not given in full) | 0.386 | 0.62 | 0.971 | -0.695 (inactive) | 0.402 | 0.665 | -0.379 | 0.418 | -0.583 | 0.691 |
| COC(=O)[C@@]1(Cc2ccc(F)cc2)[C@H]2c3cc(C(=O)N(C)C)n(Cc4cccc5ccccc45)c3C[C@H]2CN1C(=O)c1ccccc1 | 0.796 | 0.926 | 1.04 | 0.551 (inactive) | 1.13 | 0.111 | -0.953 | -0.242 | -1.02 | 0.644 |
| COCCOC(=O)N1C(=O)[C@@]2(c3ccccc31)[C@H](C(=O)Nc1nc3ccccc3s1)[C@H]1C(=O)O[C@H](c3ccccc3)[C@H](c3ccccc3)N1[C@@H]2c1ccccc1OCCO | 1.53 | 0.114 | 0.653 | -0.794 (inactive) | 0.906 | 0.783 | 0.209 | 0.678 | 0.0159 | 0.769 |
| COC(=O)[C@@]1(Cc2ccccc2)[C@H]2c3cc(C(=O)N(C)C)n(Cc4ccc(Cl)c(C(F)(F)F)c4)c3C[C@H]2CN1C(=O)c1ccccc1 | 0.685 | 0.841 | 1.02 | -1.45 (inactive) | 1.37 | 1.31 | 0.603 | 1.45 | 0.283 | 1.29 |
| Cc1ccc(N2C(=O)c3ccccc3[C@@H](C(=O)NCCN3CCOCC3)[C@@H]2c2ccc(CO)cc2)nc1 | 1.25 | 0.0086 | 0.685 | 0.17 (inactive) | -0.329 | -1.09 | -0.914 | -0.799 | -0.459 | -0.382 |
| COCCOC(=O)N1C(=O)[C@@]2(c3cc(C#CCC(C(=O)OC)C(=O)OC)ccc31)[C@H](C(=O)N1CCc3cc(OC)c(OC)cc3C1)[C@H]1C(=O)O[C@H](c3ccccc3)[C@H](c3ccccc3)N1[C@@H]2c1ccccc1OCCO | 0.496 | -0.381 | -0.162 | -0.606 (inactive) | 1.18 | 1.31 | 1.01 | 1.38 | 1.19 | 1.02 |
| O=C(c1ccccc1)N1Cc2ccccc2C[C@@]2(N=C(c3ccc(OCCCO)cc3)O[C@H]2c2ccccc2)C1=O | 1.26 | -0.114 | -0.0152 | -0.847 (inactive) | 1.38 | 1.3 | 0.699 | 0.963 | 0.777 | -0.395 |
| COc1ccc(NN2C(C(O)c3ccccc3)C=CC3C(=O)N(C4CCCCC4)C(=O)C32)cc1 (stereo not given) | 1.25 | 0.535 | 0.291 | -1.18 (inactive) | 1.24 | 1.28 | 0.122 | 1.21 | 0.453 | 0.786 |
| COC(=O)[C@H]1N=C(c2ccc(OCCCO)cc2)O[C@H]1c1ccccc1N=[N+]=[N-] | 1.08 | 0.927 | 1.34 | -0.977 (inactive) | -0.0781 | 0.205 | -0.454 | -0.359 | -0.529 | 1.21 |
| C=CCNC(=O)[C@@H]1[C@H]2C(=O)O[C@H](c3ccccc3)[C@H](c3ccccc3)N2[C@H](c2ccc(O)cc2)[C@@]12C(=O)N(C(=O)OCCOC)c1ccc(C#CCC(C(=O)OC)C(=O)OC)cc12 | 0.533 | -0.0333 | 0.0912 | 0.942 (inactive) | 1.17 | 0.611 | 0.408 | 1 | 0.493 | 0.273 |
| COCCCNC(=O)[C@]1(Cc2ccccc2N=[N+]=[N-])N=C(c2ccc(OCCCO)cc2)O[C@@H]1c1ccccc1 | 1.5 | 1.23 | 1.28 | 1.08 (inactive) | 0.612 | 1.25 | -0.137 | 0.597 | -0.425 | 0.97 |
| COCCCNC(=O)[C@@]1(CCC(=O)OC(C)(C)C)N=C(c2ccc(OCCCO)cc2)O[C@H]1c1ccccc1 | 1.06 | 0.96 | 1.02 | -0.187 (inactive) | 0.638 | -0.505 | -0.266 | 0.297 | -0.538 | 0.701 |
| C=CCOC(=O)[C@@H]1[C@H]2C(=O)O[C@H](c3ccccc3)[C@H](c3ccccc3)N2[C@H](c2ccc(OCCOC(=O)[C@H]3C[C@H]4C(=O)N[C@@H](CCCCN(C)C)C(=O)N4[C@H]3c3cccc(OCCO)c3)cc2)[C@@]12C(=O)Nc1ccccc12 | 0.938 | 0.342 | 0.707 | 0.0554 (inactive) | -0.515 | 0.602 | -0.632 | -0.335 | -0.679 | 0.0981 |
| COC(=O)C(CC#Cc1ccc2c(c1)[C@]1(C(=O)N2)[C@H](C(=O)N2CCCCCCC2)[C@H]2C(=O)O[C@H](c3ccccc3)[C@H](c3ccccc3)N2[C@@H]1c1ccc(OCCO)cc1)C(=O)OC | 2.26 | 2.85 | 1.58 | 0.741 (inactive) | 1.63 | 1.5 | 1.94 | 1.71 | 2.55 | 1.73 |
| COC(=O)C[C@H]1O[C@]2(C(=O)N(C)c3ccccc32)[C@@H](C)[C@@H]1[Si](C)(C)c1ccccc1 | -0.0153 | -0.0571 | -0.261 | -1.25 (inactive) | 0.988 | 0.96 | 0.753 | 0.837 | 1.11 | -0.399 |
